Calls of active or inactive are those of the source.

A short description of assay [1]: binders of probe aFSTL3 on microarray, primary screen, stem cell growth factor project, biochemical, small-molecule microarray, fluorescence 635/667 (AID 1064).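 Note: measures binding of the biotinylated anti-FSTL3 antibody to printed compounds.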 The conditions noted are these: higher = more signal.
Assay [2] is described as follows: binders from COS7 lysate, DM2A8 probe, primary screen, torsin A project, cell lysate, small-molecule microarray, fluorescence 635/667 (AID 1065). As to conditions: higher = more signal, COS7 lysate expressing mutant human TOR1A.
Assay [3] is described as follows: binders of probe aFGF2 on microarray, primary screen, stem cell growth factor project, biochemical, small-molecule microarray, fluorescence 635/667 (AID 1067).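 Note: measures binding of biotinylated aFGF2 protein to printed compounds on slides; z-score merges feature fluorescence and signal-to-noise across triplicate slides.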 As to conditions: higher = more signal.
Assay [4] is described as follows: binders of probe aFGF10 on microarray, primary screen, stem cell growth factor project, biochemical, small-molecule microarray, fluorescence 635/667 (AID 1071).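 Note: score merges 667 nm spot intensity and signal to noise from triplicate slides.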 The conditions noted are these: higher = more signal.
For assay [5], the target named is Neurogenic locus notch homolog protein 2 (Homo sapiens) (UniProt Q04721). Description: Notch2 binders on small-molecule microarrays, primary screen, biochemical, small-molecule microarray, 635 nm fluorescence, stem cell growth factors (AID 1073). As to conditions: Notch2 binding, higher = more signal.
Sequence of Neurogenic locus notch homolog protein 2 (Homo sapiens) (Q04721 whole entry, looked up, canonical isoform): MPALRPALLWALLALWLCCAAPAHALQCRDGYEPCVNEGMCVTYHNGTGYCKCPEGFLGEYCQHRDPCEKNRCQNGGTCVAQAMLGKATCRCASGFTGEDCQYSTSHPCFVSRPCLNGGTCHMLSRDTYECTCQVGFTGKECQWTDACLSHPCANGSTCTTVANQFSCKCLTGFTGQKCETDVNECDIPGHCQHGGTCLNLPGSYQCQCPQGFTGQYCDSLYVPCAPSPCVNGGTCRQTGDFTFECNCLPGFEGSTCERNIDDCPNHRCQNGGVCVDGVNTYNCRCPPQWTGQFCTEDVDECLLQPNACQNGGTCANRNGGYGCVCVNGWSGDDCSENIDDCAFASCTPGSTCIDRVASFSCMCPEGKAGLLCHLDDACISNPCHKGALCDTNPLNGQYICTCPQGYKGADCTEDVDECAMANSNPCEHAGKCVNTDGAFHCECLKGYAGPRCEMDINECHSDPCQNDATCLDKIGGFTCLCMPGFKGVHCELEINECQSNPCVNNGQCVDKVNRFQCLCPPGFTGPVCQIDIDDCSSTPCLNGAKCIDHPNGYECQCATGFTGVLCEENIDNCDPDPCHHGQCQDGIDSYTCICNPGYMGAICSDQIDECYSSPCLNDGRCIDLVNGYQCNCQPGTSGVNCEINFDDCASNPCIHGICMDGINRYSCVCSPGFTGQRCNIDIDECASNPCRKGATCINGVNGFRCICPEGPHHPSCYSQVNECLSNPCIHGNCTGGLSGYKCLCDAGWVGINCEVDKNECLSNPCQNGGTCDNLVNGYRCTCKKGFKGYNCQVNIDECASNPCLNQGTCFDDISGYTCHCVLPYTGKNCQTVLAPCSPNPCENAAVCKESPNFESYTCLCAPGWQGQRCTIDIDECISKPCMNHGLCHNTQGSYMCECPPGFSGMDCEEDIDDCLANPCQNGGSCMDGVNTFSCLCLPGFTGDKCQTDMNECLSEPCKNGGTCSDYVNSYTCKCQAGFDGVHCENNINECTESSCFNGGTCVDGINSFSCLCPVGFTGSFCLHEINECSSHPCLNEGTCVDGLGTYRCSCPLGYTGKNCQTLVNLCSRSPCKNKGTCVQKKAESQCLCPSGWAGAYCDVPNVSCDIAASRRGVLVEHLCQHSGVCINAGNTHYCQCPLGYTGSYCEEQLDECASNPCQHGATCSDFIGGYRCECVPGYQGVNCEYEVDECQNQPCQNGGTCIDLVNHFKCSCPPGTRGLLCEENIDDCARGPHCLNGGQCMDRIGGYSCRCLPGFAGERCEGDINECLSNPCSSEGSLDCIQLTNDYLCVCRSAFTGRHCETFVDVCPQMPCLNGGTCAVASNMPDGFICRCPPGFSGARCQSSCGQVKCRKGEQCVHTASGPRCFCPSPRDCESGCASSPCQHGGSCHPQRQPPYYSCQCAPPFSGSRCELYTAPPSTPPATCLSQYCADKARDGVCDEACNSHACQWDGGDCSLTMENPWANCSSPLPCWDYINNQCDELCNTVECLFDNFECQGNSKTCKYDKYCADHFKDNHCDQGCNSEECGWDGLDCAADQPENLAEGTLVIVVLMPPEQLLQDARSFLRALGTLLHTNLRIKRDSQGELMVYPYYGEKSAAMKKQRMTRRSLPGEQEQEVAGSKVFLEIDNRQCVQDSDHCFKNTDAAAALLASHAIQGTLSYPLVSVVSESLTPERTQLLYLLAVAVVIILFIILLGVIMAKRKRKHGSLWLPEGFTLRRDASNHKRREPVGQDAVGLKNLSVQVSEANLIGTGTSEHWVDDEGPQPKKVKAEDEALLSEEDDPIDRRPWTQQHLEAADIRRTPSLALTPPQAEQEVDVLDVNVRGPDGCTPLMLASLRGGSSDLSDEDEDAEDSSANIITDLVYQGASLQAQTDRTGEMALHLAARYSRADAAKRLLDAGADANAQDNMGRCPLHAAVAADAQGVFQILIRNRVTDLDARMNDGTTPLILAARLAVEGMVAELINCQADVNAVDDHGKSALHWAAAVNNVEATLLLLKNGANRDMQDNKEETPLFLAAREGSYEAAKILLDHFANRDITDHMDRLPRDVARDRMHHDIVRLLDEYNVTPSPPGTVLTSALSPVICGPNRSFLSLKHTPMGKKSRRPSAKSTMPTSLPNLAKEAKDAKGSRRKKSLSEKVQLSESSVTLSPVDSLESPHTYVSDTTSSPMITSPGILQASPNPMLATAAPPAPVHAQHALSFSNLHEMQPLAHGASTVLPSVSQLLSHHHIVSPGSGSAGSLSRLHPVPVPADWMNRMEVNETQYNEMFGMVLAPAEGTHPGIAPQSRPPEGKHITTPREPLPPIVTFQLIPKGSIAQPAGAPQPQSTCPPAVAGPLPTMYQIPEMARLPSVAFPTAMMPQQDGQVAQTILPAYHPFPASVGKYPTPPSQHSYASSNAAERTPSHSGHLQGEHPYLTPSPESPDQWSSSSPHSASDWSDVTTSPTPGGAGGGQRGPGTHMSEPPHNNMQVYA
For assay [6], the target named is Pro-neuregulin-1, membrane-bound isoform (Homo sapiens) (UniProt Q02297). Description: NRG1 binders on small-molecule microarrays, primary screen, psychiatric disease protein project, biochemical, small-molecule microarray, fluorescence 635/667 (AID 1075).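 Note: score combines 667 nm spot fluorescence with signal to noise.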 As to conditions: NRG1 binding, 635 nm fluorescence, higher = more signal.
Sequence of Pro-neuregulin-1, membrane-bound isoform (Homo sapiens) (Q02297 whole entry, looked up, the tested form may be a part, canonical isoform): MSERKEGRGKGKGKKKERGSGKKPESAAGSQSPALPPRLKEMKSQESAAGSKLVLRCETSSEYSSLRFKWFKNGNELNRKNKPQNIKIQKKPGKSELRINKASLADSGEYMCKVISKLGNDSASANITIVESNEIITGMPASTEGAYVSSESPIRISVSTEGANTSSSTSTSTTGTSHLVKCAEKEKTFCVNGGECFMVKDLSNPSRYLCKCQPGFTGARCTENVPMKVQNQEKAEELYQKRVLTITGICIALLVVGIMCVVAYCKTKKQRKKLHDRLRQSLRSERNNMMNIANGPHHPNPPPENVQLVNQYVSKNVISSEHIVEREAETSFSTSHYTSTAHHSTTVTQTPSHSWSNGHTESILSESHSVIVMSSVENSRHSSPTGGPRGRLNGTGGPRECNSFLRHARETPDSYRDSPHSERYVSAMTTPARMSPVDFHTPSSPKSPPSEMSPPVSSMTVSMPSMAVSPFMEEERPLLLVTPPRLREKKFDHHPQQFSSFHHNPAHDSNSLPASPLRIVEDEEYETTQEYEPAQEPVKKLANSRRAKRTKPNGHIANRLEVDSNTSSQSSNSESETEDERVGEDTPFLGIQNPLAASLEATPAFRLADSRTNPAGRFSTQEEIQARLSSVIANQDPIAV
Assay [7] concerns Neuregulin-1 EGF-like domain. Put plainly: binders of neuregulin-1 EGF-like domain, primary screen, biochemical, small-molecule microarray, 635 nm fluorescence (AID 1081).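 Note: binding of the protein to compounds printed on small-molecule microarray slides.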 The conditions noted are these: small-molecule microarray binding, higher = more signal.
A short description of assay [8]: FRG1 promoter luciferase signal modulators, primary screen, FRG1 inhibition for FSHD, cell-based, C2C12 myotubes, firefly/Renilla luciferase, luminescence (AID 1084). As to conditions: higher = more signal, called active from +8 up or from −8 down.
Assay [9] is described as follows: binders of probe aFST on microarray, primary screen, stem cell growth factor project, biochemical, small-molecule microarray, fluorescence 635/667 (AID 1086).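 Note: score merges 667 nm fluorescence with signal-to-noise of each printed compound spot.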 The conditions noted are these: higher = more signal.
Assay [10] can be described thus: binders of probe aHhip on microarray, primary screen, stem cell growth factor project, biochemical, small-molecule microarray, fluorescence 635/667 (AID 1087).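 Note: score merges spot fluorescence at 667nm with spot signal to noise ratio.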 The conditions noted are these: higher = more signal.

In the case of `C=CC1c2cc(O)c(OC)cc2CCN1Cc1sc2ccccc2c1Cl` (stereo not given), the composite z-score is 1.12 in [1]; 0.396 in assay [2]; -0.0316 in [3]; 0.436 in assay [4]; 1.2 in assay [5]; 1.9 in assay [6]. In addition, the figures for the composite z-score in assay [7], in assay [9] and in [10] were 1.23, 0.853 and -0.0237, respectively. Further, in [8], the z-score is -0.732 (inactive).
Consider `COCCOC(=O)N1C(=O)[C@@]2(c3cc(C#CCNC(N)=O)ccc31)[C@H](C(=O)N1CCCCCCC1)[C@H]1C(=O)O[C@H](c3ccccc3)[C@H](c3ccccc3)N1[C@@H]2c1ccc(O)cc1`, for which the composite z-score in assay [1] was 0.333; in assay [2], 0.189; in assay [3], -0.0557; in [4], 0.159; in assay [5], 0.845; in assay [6], 0.571. Also, the composite z-score in [7] was found to be 0.596; in [9] it was 0.706; in assay [10], 0.0066. Moreover, the z-score in [8] was -0.134 (inactive).
Take `COC(=O)C[C@H]1O[C@]2(C(=O)N(C)c3ccccc32)[C@@H](C)[C@@H]1[Si](C)(C)c1ccc(C)cc1`: the composite z-score is -0.361 in assay [1]; 0.285 in assay [2]; 0.033 in assay [3]; 0.453 in [4]; 0.778 in assay [5]; 0.274 in [6]. Also, the composite z-score in [7] amounted to 0.815; in assay [9] it was 0.512; in assay [10], 0.28. In addition, the z-score in [8] was -2.37 (inactive).
For `Cc1ccc(S[C@]2(C(=O)NC(C)C)CC(=O)N(Cc3ccccc3C(F)(F)F)[C@@H]2c2ccc(CO)cc2I)cc1`, the composite z-score is 1.01 in [1]; -0.685 in [2]; -0.0924 in assay [3]; -0.545 in [4]; -1.67 in assay [5]; 1.91 in assay [6]. The composite z-score in assay [7] is 1.17; in [9] it was -0.415; in assay [10], -0.274. The z-score in [8] was -0.62 (inactive).
Turning to `COc1ccc([Si](C)(C)[C@H]2[C@H](CCn3cc([C@H](O)c4ccccc4)nn3)O[C@@]3(C(=O)N(Cc4ccc(N5CCOC5=O)cc4)c4ccccc43)[C@@H]2C)cc1`, the composite z-score in assay [1] was 0.365; in assay [2], -0.437; in assay [3], -0.204; in [4], -0.111; in [5], -1.11; in [6], 0.276. Also, the figures for the composite z-score in [7], in [9] and in assay [10] were -0.426, -0.757 and -0.236, respectively. In [8], the z-score was -1.58 (inactive).
Consider `Cc1c(NC(=O)/C(C#N)=C/C=C/c2ccccc2[N+](=O)[O-])c(=O)n(-c2ccccc2)n1C`, for which the composite z-score is -0.0331 in assay [1]; 0.563 in assay [2]; 0.0415 in assay [3]; 0.0448 in assay [4]; 1.03 in assay [5]; 1.1 in assay [6]. The composite z-score is 1.13 in assay [7], 0.334 in [9] and 0.0352 in [10]. Moreover, in assay [8], the z-score was -0.844 (inactive).
On to `C=CCNC(=O)[C@@H]1[C@H]2C(=O)O[C@H](c3ccccc3)[C@H](c3ccccc3)N2[C@H](c2ccccc2OCCO)[C@@]12C(=O)N(C(=O)OCCOC)c1ccc(C#CC3=CCCCC3)cc12`, for which the composite z-score is -0.0809 in assay [1]; 0.683 in assay [2]; 0.0496 in assay [3]; 0.586 in assay [4]; -0.0189 in assay [5]; 0.457 in [6]. The composite z-score is 1.2 in assay [7], 0.206 in assay [9] and -0.178 in [10]. In [8], the z-score was -1.11 (inactive).
As to `C=C[C@H](COC(C)=O)NS(=O)(=O)c1ccc(Br)cc1`, the composite z-score in assay [1] was -0.127; in assay [2] it was -0.256; in assay [3], -0.151; in assay [4], -0.286; in assay [5], -0.506; in assay [6], 0.241. Moreover, the composite z-score in assay [7] was 0.656; in assay [9], 0.0509; in assay [10], -0.0618. Moreover, the z-score in assay [8] is 1.54 (inactive).
Consider `CCOC(=O)C1=CC[C@@H](c2cc(Cl)ccc2Cl)N(S(=O)(=O)c2ccc(C)cc2)[C@H]1c1ccc(OC)cc1`, for which the composite z-score is 0.522 in assay [1]; 0.0025 in assay [2]; 0.259 in assay [3]; 0.582 in assay [4]; 0.147 in assay [5]; -0.362 in assay [6]. Further, the composite z-score was 0.13 in assay [7], 0.623 in [9] and 0.082 in [10]. Also, the z-score in [8] is -1.69 (inactive).
As to `COc1ccc([Si](C)(C)[C@H]2[C@H](CCn3cc([C@H](O)c4ccccc4)nn3)O[C@@]3(C(=O)N(Cc4ccc(N5CCC5=O)cc4)c4ccccc43)[C@@H]2C)cc1`, the composite z-score in [1] was -0.179; in assay [2] it was 1.16; in assay [3] it was -0.116; in assay [4] it was 0.368; in assay [5] it was 0.176; in assay [6] it was 0.635. The composite z-score in [7] was 0.636; in assay [9], 0.247; in [10], -0.0237. Also, in [8], the z-score was -2.36 (inactive).
Turning to `CN1C(=O)C2C=CC(C(O)c3c(F)cccc3Cl)N(Nc3ccccc3)C2C1=O` (stereo not given), the composite z-score in assay [1] is -0.196; in assay [2] it was -0.198; in [3], 0.171; in assay [4], 0.334; in assay [5], 1.55; in assay [6], 1.84. The values for the composite z-score in assay [7], in assay [9] and in assay [10] were 1.1, 0.878 and -0.0346, respectively. Also, the z-score in [8] was 0.433 (inactive).
On to `C[C@]1(C(=O)O)c2ccccc2C(=O)N(Cc2ccccc2)[C@H]1c1ccc(CO)cc1`, for which the composite z-score in assay [1] was 1.63; in assay [2], -0.646; in assay [3] it was -0.116; in assay [4] it was -1.03; in assay [5], -1.24; in assay [6] it was 0.869. In addition, the composite z-score in [7] was 0.521; in assay [9] it was -0.42; in [10] it was -0.164. For the same compound, the z-score in assay [8] is -0.319 (inactive).
On to `C=C(COC)/C(=C/C[C@@H](OC(=O)c1ccncc1)c1cccc(OCCO)c1)c1cnc2ccccc2c1`, for which the composite z-score in [1] amounted to 0.234; in assay [2] it was 1.99; in [3], 0.0601; in [4] it was 1.19; in [5], 1.76; in [6], 1.14. The composite z-score turned out to be 1.2 in [7], 1.47 in assay [9] and 0.251 in assay [10]. Moreover, the z-score in [8] is 0.589 (inactive).

These data come from PubChem BioAssay.
